Targets with a hit are over-represented here; the source holds about 7,900 in all. About 0.6% of all pairs of compound and target were hits.
The targets below were run with C1=CC=C(C=C1)[C@H](COC2=CC3=C(C=C2)NC(=O)N3)NC(=O)C4=CC=CN(C4=O)CC5=CC(=C(C=C5)F)F (assay: log2 fold change, soluble protein after heating vs DMSO (PISA); higher = thermal stabilisation; K562 cells, 10 uM, 30 min; active = over 0.2 and 3.5 SD of the protein, either way, in both replicates (recomputed)).
Summary of the method: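 K562 cells (2×10^6 cells/mL) were treated with 10 μM compound for 30 min, and aliquots were heated for 3 min over 48°C-58°C. Pooled aliquots were extracted in PBS with 0.5% NP-40 at 4°C, and the supernatant after 21,000xg for 90 min was measured by TMTpro 16plex LC-MS/MS with channel sums equalised. Reported thermal stability, relative to control samples and from duplicates, is a log2 fold change.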

UniProt P00846, sequence (P00846 whole entry, looked up): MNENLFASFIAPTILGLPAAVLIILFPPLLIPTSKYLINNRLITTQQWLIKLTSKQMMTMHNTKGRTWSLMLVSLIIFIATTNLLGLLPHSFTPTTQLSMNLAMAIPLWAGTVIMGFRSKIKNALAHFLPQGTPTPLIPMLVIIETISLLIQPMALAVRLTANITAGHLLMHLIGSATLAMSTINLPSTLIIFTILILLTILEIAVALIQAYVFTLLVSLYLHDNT
UniProt Q14978, sequence (Q14978 whole entry, looked up): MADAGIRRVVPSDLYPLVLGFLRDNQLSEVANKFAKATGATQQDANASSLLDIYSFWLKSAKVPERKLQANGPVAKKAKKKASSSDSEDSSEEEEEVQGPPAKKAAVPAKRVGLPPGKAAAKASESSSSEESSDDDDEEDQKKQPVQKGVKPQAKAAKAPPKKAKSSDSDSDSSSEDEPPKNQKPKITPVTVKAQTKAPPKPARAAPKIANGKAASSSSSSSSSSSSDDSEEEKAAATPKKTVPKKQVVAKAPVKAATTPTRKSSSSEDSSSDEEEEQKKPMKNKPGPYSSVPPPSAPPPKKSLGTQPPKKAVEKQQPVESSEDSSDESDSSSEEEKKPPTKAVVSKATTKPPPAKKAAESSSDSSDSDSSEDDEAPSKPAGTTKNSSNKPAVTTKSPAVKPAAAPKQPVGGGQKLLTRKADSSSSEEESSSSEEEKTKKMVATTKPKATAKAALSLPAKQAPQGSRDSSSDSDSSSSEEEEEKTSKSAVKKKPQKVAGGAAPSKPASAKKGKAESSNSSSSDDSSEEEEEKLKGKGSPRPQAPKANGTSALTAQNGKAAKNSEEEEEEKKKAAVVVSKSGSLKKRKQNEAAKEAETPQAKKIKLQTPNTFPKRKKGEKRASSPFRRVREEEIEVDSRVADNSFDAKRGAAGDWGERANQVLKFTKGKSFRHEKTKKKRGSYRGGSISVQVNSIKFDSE
UniProt P51948, sequence (P51948 whole entry, looked up): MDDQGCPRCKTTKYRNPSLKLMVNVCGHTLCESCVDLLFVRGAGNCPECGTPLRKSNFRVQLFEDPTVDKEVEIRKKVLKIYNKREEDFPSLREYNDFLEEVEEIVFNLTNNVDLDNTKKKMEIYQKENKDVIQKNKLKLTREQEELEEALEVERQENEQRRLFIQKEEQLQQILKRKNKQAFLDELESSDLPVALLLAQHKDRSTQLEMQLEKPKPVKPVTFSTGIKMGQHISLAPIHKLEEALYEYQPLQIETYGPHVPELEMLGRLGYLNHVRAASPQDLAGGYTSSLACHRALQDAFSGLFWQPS
UniProt Q9HBL8, sequence (Q9HBL8 whole entry, looked up): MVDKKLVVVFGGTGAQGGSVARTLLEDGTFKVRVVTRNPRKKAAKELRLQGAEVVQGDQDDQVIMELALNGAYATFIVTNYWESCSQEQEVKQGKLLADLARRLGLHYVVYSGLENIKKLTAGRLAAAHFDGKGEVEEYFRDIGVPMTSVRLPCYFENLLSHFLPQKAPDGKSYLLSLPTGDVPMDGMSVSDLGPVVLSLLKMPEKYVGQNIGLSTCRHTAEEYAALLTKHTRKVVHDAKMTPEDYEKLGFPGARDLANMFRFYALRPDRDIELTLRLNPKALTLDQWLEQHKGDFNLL
UniProt Q13423, sequence (Q13423 whole entry, looked up): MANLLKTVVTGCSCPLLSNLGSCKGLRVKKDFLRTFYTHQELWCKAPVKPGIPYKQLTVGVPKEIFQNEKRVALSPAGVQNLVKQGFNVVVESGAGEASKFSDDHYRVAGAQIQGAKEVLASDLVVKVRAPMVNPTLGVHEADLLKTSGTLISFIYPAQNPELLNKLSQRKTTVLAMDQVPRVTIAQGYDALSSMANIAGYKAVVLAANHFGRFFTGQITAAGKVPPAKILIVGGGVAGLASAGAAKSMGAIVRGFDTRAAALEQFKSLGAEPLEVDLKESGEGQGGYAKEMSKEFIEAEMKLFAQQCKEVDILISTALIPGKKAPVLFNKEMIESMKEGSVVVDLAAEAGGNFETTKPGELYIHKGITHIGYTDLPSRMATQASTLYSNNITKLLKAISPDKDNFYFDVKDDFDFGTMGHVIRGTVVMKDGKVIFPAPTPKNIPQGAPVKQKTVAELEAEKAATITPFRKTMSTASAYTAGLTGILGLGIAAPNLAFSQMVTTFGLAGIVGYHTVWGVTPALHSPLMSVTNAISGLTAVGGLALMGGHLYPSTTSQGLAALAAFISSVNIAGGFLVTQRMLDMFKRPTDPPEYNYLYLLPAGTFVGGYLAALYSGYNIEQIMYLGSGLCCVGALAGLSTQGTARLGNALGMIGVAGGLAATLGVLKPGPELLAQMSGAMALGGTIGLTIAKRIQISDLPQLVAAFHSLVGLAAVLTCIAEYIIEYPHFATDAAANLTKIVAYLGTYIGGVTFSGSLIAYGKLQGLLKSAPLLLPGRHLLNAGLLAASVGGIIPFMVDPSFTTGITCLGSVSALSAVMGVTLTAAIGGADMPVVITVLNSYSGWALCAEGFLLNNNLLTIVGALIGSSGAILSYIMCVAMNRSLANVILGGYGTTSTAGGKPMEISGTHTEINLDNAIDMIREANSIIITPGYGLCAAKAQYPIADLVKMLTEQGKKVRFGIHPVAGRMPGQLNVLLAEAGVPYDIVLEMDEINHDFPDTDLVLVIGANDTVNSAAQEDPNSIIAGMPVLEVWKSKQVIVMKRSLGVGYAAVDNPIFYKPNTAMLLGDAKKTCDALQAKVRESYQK
UniProt O14950, sequence (O14950 whole entry, looked up): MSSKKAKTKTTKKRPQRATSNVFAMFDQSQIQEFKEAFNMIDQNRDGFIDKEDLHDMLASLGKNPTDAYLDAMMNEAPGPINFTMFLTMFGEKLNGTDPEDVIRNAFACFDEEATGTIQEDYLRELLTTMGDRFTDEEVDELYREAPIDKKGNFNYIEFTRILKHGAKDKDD
UniProt Q9BWT6, sequence (Q9BWT6 whole entry, looked up): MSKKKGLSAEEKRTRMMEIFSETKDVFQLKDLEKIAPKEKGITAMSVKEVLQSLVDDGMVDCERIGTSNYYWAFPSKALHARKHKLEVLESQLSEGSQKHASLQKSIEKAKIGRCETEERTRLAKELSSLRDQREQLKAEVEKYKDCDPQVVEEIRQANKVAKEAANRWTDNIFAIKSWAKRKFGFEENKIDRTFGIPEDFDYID
UniProt Q92692, sequence (Q92692 whole entry, looked up): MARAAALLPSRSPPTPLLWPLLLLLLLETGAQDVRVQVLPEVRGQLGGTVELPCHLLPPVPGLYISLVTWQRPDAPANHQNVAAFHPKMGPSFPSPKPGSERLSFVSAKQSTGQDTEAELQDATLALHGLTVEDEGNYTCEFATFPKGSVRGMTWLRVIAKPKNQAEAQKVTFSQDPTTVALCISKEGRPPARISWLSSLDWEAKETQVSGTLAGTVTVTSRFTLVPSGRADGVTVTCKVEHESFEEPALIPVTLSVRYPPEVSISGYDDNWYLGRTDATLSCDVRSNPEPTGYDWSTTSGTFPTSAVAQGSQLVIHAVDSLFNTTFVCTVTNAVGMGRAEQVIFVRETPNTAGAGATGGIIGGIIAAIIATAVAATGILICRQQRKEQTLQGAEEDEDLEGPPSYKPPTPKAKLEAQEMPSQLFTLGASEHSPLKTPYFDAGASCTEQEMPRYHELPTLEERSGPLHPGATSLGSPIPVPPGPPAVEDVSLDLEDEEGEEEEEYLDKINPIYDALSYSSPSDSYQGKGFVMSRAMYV
UniProt Q9BV86, sequence (Q9BV86 whole entry, looked up): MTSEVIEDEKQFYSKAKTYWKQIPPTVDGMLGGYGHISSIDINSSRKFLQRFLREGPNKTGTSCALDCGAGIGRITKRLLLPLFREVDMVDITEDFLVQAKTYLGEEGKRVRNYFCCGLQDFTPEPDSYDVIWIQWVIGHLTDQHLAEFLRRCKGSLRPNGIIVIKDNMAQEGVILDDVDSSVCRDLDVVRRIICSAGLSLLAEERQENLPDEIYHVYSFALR
UniProt Q6VY07, sequence (Q6VY07 whole entry, looked up): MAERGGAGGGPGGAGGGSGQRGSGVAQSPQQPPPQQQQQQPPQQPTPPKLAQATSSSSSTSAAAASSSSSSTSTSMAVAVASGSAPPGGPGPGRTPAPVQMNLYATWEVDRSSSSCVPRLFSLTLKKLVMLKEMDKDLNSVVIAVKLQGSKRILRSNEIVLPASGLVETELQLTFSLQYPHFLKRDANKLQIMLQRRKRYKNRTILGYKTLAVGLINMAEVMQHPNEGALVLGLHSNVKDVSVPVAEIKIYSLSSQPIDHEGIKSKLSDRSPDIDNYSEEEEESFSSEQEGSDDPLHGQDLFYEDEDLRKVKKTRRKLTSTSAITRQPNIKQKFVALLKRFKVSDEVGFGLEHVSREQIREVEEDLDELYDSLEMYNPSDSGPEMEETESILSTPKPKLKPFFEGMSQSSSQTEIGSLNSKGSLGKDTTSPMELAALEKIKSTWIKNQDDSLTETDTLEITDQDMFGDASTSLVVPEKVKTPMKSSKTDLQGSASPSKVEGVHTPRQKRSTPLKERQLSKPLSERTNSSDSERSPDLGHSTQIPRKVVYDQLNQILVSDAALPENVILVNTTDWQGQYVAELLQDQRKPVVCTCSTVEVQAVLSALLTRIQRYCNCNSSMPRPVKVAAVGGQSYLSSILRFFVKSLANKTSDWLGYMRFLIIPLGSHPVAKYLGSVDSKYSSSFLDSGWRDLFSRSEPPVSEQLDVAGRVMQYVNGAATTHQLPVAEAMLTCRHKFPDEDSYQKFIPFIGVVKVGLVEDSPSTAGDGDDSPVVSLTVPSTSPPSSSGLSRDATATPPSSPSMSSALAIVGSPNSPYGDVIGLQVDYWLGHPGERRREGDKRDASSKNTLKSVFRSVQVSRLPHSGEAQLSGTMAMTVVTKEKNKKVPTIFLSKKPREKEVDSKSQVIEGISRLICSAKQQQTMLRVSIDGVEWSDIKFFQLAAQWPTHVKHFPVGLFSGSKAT
UniProt O75438, sequence (O75438 whole entry, looked up): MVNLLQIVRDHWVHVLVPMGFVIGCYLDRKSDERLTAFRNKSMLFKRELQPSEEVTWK

| Target | log2 fold change |
| --- | --- |
| MOV10 (UniProt Q9HCE1) | 0.067 (inactive) |
| MSH6 (UniProt P52701) | -0.24 (inactive) |
| MRPL34 (UniProt Q9BQ48) | 0 (inactive) |
| NFATC3 (UniProt Q12968) | -0.03 (inactive) |
| MNAT1 (UniProt P51948) | 0.011 (inactive) |
| NCL (UniProt P19338) | 0.158 (inactive) |
| MYLK (UniProt Q15746) | -0.08 (inactive) |
| MYL12B (UniProt O14950) | 0.028 (inactive) |
| NNT (UniProt Q13423) | -0.014 (inactive) |
| MRPS21 (UniProt P82921) | -0.238 (inactive) |
| PACS1 (UniProt Q6VY07) | -0.02 (inactive) |
| NPM3 (UniProt O75607) | 0.066 (inactive) |
| MORF4L2 (UniProt Q15014) | 0.089 (inactive) |
| NDUFS8 (UniProt O00217) | -0.049 (inactive) |
| NOLC1 isoform 2 (UniProt Q14978) | 0 (inactive) |
| MND1 (UniProt Q9BWT6) | 0.009 (inactive) |
| NDUFB1 (UniProt O75438) | -0.004 (inactive) |
| NTMT1 (UniProt Q9BV86) | 0.001 (inactive) |
| OGFOD2 (UniProt Q6N063) | 0.124 (inactive) |
| NDUFAF6 (UniProt Q330K2) | -0.048 (inactive) |
| NECTIN2 (UniProt Q92692) | 0.017 (inactive) |
| MT-ATP6 (UniProt P00846) | -0.828 (active) |
| NMRAL1 (UniProt Q9HBL8) | -0.12 (inactive) |
| MRPS2 (UniProt Q9Y399) | -0.084 (inactive) |
